The structures appear in SMILES notation. In all, about 420,000 compounds went through this assay and about 50,000 (12%) were called active. Roughly 26% stayed inconclusive and do not appear here. The call rests on the fitted dose curve; in most records, active means well fitted inhibition curve with a large enough effect; inconclusive means small, poorly fitted or top-dose-only effect; inactive means flat fitted curve, though single readings scatter. The entries come from a sample that favours actives as a whole. A call without a number means that no potency is given here.
Potency means the concentration at half of the fitted maximal effect.

A short description of the assay: qHTS for Inhibitors of human tyrosyl-DNA phosphodiesterase 1 (TDP1): qHTS in cells in presence of CPT. Further: nearly all actives have a fitted effect of over 55% in size. The settings on record: chicken DT40 Tdp1-/-;hTDP1 cells + 20 nM CPT, ATP luminescence, 48 h; series mostly up to 46.2 µM. The source says: Human tyrosyl-DNA phosphodiesterase 1 (TDP1) is a novel repair gene, and we propose to use it as a new target for anticancer drug development. TDP1 is not an essential protein, but under treatment with topoisomerase I poison (camptothecin: CPT), TDP1 works as a critical factor for cell survival. To directly identify novel TDP1 inhibitors active in a cellular environment, we have knocked-out the Tdp1 gene in chicken DT40 cells (Tdp1-/-) and generated a complemented counterpart cells that contains a stable transfection of the human TDP1 gene (Tdp1-/-;hTDP1 cells). For the primary screen, Tdp1-/-;hTDP1 cells will be exposed to small molecules in the presence or absence of CPT, and their growth kinetics will be evaluated after 48 hours by measuring ATP activity. […] The hit compounds will then be evaluated in the presence or absence of CPT using Tdp1-/- cells. […] In tertiary assays, biochemical gel-based assays will be used to assess whether the hit compounds specifically target TDP1. To this end, we have screened this cell line against the MLSMR in two primary screens. In one screen we add CPT and in the other we screen in the absence of CPT; this AID represents the screen where CPT was present. NIH Chemical Genomics Center [NCGC] NIH Molecular Libraries Probe Centers Network [MLPCN] MLPCN Grant: MH095538 Assay Submitter (PI): Yves Pommier, NCI
DT40-hTDP1 cells with 20 nM Camptothecin (add 20 microL of 1 mM CPT stock in 1 L of cell culture medium) were dispensed at 400 cells/5microL/well in tissue culture treated 1536-well white wall/solid bottom assay plates (Greiner Bio-One North America, NC, U.S.A.) using a Multidrop Combi 8 channel dispenser (Thermo Fisher, Waltham, MA, USA). 23 nL compounds and controls were transferred using the pin tool (Kalypsys, San Diego, CA, USA) to the assay plates. The assay plates were then incubated at 37 masculineC for a minimum 48 hr. Three microL of Cell Titer Glo solution was added to the plates and incubated at RT in dark for 30 min. Luminescence was read using ViewLux (Perkin Elmer) with 1 sec exposure slow speed, high gain and 2x binning.
For orientation: In qHTS, concentration-response curves come from the screen itself.
On to `O=C(NCc1cc(F)cc(C(F)(F)F)c1)C1CCC(=O)N(C2CCCC2)C1` (centres undefined), for which the Potency entry is “inactive”. In the case of `Cn1c(=O)c2c(-c3ccccc3Br)n(Cc3ccccc3)cc2n(C)c1=O`, the Potency is 20.6 µM (active). Turning to `CSc1ccccc1NC(=O)Cc1ccc(Br)cc1`, the Potency result is “inactive”. With `CCCC(=O)N1CCC1(C)C(=O)NCc1ccc(SC)cc1` (centres undefined), the Potency entry is “inactive”. For `COC(=O)c1ccccc1NS(=O)(=O)c1ccc2c(c1)CCCN2C(C)=O`, the Potency entry was “inactive”. In the case of `NS(=O)(=O)c1ccc(CCNC(=O)c2ccc([N+](=O)[O-])cc2[N+](=O)[O-])cc1` it was “inactive”.

Regarding `CC(Oc1ccccc1F)C(=O)NN` (centres undefined), the Potency result is “inactive”.

As for `CCc1nc2c(OCC(=O)C(C)(C)C)cccn2c1N(C)C(=O)c1ccccc1F`, the Potency result is “inactive”. Turning to `Cc1ccc(C)c(N2CCN(C(=O)CCc3c(C)nc4c(c3C)c(=O)n(C)c(=O)n4C)CC2)c1`, the Potency result is “inactive”.

On to `N#Cc1c(NC(=O)CCCl)sc2c1CCCCC2`, for which the Potency was 18.4 µM (active). Turning to `CCCCNC(=O)CSc1nc2ccc(NC(=O)CSc3nnc(COc4ccccc4C)n3C)cc2s1`, the Potency result was “inactive”.

As to `CSc1ncccc1C(=O)Nc1ccc2c(c1)OCO2`, the Potency entry is “inactive”. For the compound `Cc1nc(C)c(C(=O)N(c2ccc(C)c(C)c2)C(C(=O)NCc2ccco2)c2ccccc2)s1` (centres undefined), the Potency result was “inactive”.

As for `CCOC(=O)CSc1ncc(-c2cccc(Cl)c2)cn1`, the Potency entry is “inactive”.

Turning to `COC1=CCC2([N+](=O)[O-])CN(CC(=O)O)CC1([N+](=O)[O-])C2` (centres undefined), the Potency result is “inactive”.

For the compound `O=C(Nc1cccc(-n2cnnn2)c1)c1cccnc1`, the Potency result was “inactive”.

Consider `O=C(Nc1nnc(SCc2c(Cl)cccc2Cl)s1)c1cccc([N+](=O)[O-])c1`, for which the Potency result was “inactive”.

In the case of `Cc1cccc(C(=O)Nc2nnc(S(=O)(=O)N3CCCCCC3)s2)c1`, the Potency entry was “inactive”. With `COc1cc2c(cc1OC)C(=O)NCC(C)(C)O2`, the Potency entry is “inactive”. Consider `Cc1ccc(S(=O)(=O)CCC(=O)Nc2nnc(CC(C)C)s2)cc1`, for which the Potency is 20.6 µM (active).

On to `COc1cccc(CN(C)CC(O)COC(c2ccccc2)c2ccccc2C)c1` (centres undefined), for which the Potency is 20.6 µM (active).

With `COc1ccc(-c2csc3nc(-c4ccccc4F)oc(=O)c23)cc1OC`, the Potency is 18.4 µM (active).

As to `Cc1ccc(CNC(=O)CCC(=O)N2CC(C)Sc3ccccc32)cc1` (centres undefined), the Potency entry is “inactive”. `COC(=O)C1=NNC2(c3ccc(C)cc3)C(=O)N(c3cccc(C)c3C)C(=O)C12` (centres undefined): the Potency result was “inactive”.

Consider `CS(=O)(=O)Nc1cccc(-c2cn3ccccc3n2)c1`, for which the Potency entry is “inactive”. The value for `O=C(CN(C(=O)c1csnn1)c1cccc(Cl)c1)NC1CCCC1` was “inactive”; that for `Cc1cc(C)n(-c2cc(Oc3ccccc3)ncn2)n1` was “inactive”. In the case of `CC1CN(C(=O)CCC(=O)NCc2cccnc2)c2ccccc2O1` (centres undefined) it was “inactive”; in that of `O=C(CCc1ccccc1)NCc1ccc2c(c1)CCN2C(=O)c1ccccc1`, 10.3 µM (active).

For the compound `CCCn1c(=S)[nH]c2ccc(C(F)(F)F)cc21`, the Potency entry was “inactive”. For the compound `Cc1ccc(C(=O)N2CCc3cc(CNC(=O)c4ccc(Br)cc4)ccc32)cc1`, the Potency result is “inactive”. Take `CCOc1ccc(C2/C(=C(/O)c3ccc4c(c3)CC(C)O4)C(=O)C(=O)N2CCCn2ccnc2)cc1` (centres undefined): the Potency entry is “inactive”. In the case of `CCOc1ccc2ccccc2c1/C=N/NC(=O)c1c(C)cc(C)[nH]c1=O` it was “inactive”; in that of `COC(=O)CCNC(=O)c1ccc2[nH]c(C)c(C)c2c1`, “inactive”. `O=S(=O)(NCc1cccnc1)c1ccc(Br)s1`: the Potency entry was “inactive”. As to `COc1ccc(N2CCN(C3=NS(=O)(=O)C(c4cccc(Br)c4)=C3C)CC2)cc1`, the Potency entry is “inactive”.

Turning to `Cc1cccc(N(C(=O)c2csnn2)C(C(=O)NCc2ccccc2)c2ccncc2)c1` (centres undefined), the Potency entry was “inactive”.

Consider `Cc1ccc(-c2nnc(SCc3ccccc3C)o2)cc1`, for which the Potency entry is “inactive”. The value for `CCCCCC(=O)Nc1ccc(C(=O)N/N=C/c2ccc([N+](=O)[O-])cc2)cc1` was “inactive”; that for `Cc1cccc(NC(=O)CN2C(=O)c3ccccc3C2=O)c1C` was “inactive”. `CCCCN(C(=O)/C=C/c1ccco1)c1c(N)n(CC(C)C)c(=O)[nH]c1=O`: the Potency entry is “inactive”. The value for `O=C(/C=C/c1ccccc1[N+](=O)[O-])OCC(=O)N1CCCC1` was “inactive”; that for `Cc1ccnc(NC(=O)c2ccco2)n1` was “inactive”; that for `O=C(Nc1c2c(nc3ccccc13)CCCC2)c1ccccc1Br` was “inactive”. `COC(CNC(=O)Cn1ncc2ccsc2c1=O)OC`: the Potency result is “inactive”. Consider `COCCN1CCN(C(=O)c2sc3ncnc(NCC4CCCO4)c3c2C)CC1` (centres undefined), for which the Potency entry is “inactive”.

As for `CC(=O)c1cccc(NC(=O)CN2C(=O)c3cccnc3Oc3ccc(Cl)cc32)c1`, the Potency is 18.4 µM (active).

Take `CCCC(=O)C1CCN(Cc2ccccc2)CC1`: the Potency result was “inactive”. In the case of `CCn1nc(C)cc1C(=O)N1CCCC(C(=O)c2cccc(OC)c2)C1` (centres undefined) it was “inactive”; in that of `COc1cccc(-c2cccc(NC(=O)C3CCN(C4CCC4)CC3)c2)c1`, “inactive”. The value for `O=C(NCCS(=O)(=O)N1CCN(c2ccc(F)cc2)CC1)c1ccccc1Br` was “inactive”; that for `CCOC(=O)CN1C(=O)C(O)(CC(=O)c2ccccn2)c2ccccc21` (centres undefined) was 5.8 µM (active).

`COc1ccc(C(CNCC(=O)Nc2ccccc2F)N(C)C)cc1` (centres undefined): the Potency result was “inactive”. As for `CCC(=O)Nc1ccc(C(=O)Nc2ccc3c(c2)C(=O)N(CC2CCCO2)C3=O)cc1` (centres undefined), the Potency entry was “inactive”. For `Cc1cc(C)c2nc(-c3cccnc3)cc(C(=O)Nc3ccc(S(=O)(=O)Nc4onc(C)c4C)cc3)c2c1`, the Potency entry was “inactive”.

`O=C(c1cn(-c2ccccc2)nc1-c1cccnc1)N1CCN(S(=O)(=O)c2ccccc2F)CC1`: the Potency entry was “inactive”. In the case of `Cc1ccc(CNC(=O)Cn2cnc3c(NCc4ccccc4)ncnc32)o1` it was 18.4 µM (active). In the case of `COc1cc(Cl)c(NC(=O)CC(C)S(=O)(=O)c2cc3c(cc2C)NC(=O)CO3)c(OC)c1` (centres undefined) it was “inactive”.

In the case of `CC(=O)N1CCCc2cc(S(=O)(=O)N3CCC(C(=O)NC4CCCCC4)CC3)ccc21`, the Potency result is “inactive”.

As for `C=CCN1C=C(C(=O)c2ccccc2)C(=O)CC1`, the Potency entry was “inactive”. For the compound `COc1ccc(C(=O)NCC(c2ccc(N(C)C)cc2)N2CCc3ccccc32)c(OC)c1` (centres undefined), the Potency was 18.4 µM (active).

On to `CC1(C(=O)Nc2cccc3c2CCCC3)CCN1C(=O)C1(c2ccccc2)CC1` (centres undefined), for which the Potency was 16.4 µM (active). In the case of `Cc1nc(Nc2ccccc2F)c2nnn(Cc3ccccc3Cl)c2n1`, the Potency result was “inactive”. The value for `CC1CCN(c2ccc3c(c2)S(=O)(=O)c2cc(C(=O)O)ccc2C3=O)CC1` was “inactive”; that for `C[C@@H]1CN([C@H](C)CO)S(=O)(=O)c2ccc(C#C[C@@H](C)O)cc2O[C@@H]1CN(C)Cc1ccc(-c2ccccc2)cc1` was 11.6 µM (active). As for `CC1CCN(CCCNC(=O)CN2C(=O)CSc3ccc(S(=O)(=O)N4CCCCC4)cc32)CC1`, the Potency result was “inactive”.

For `Cc1ccc2nc(NC(=O)C3CCN(S(=O)(=O)c4ccc5c(c4)oc(=O)n5C)CC3)sc2c1`, the Potency was 5.8 µM (active). As to `COc1cc2nc(SCC(=O)Nc3ccccc3F)n3nc(-c4ccccc4)nc3c2cc1OC`, the Potency entry is “inactive”. With `Cn1cccc1C(=O)OCC(=O)NCCc1ccccc1`, the Potency entry is “inactive”.

Values taken from PubChem BioAssay AID686979 (National Center for Advancing Translational Sciences (NCATS), 2013).
